Bioassay records as filed in PubChem BioAssay.
Pol kappa inh: inhibitors of human DNA polymerase kappa; purified Pol kappa, fluorescent DNA synthesis assay, 10 min; hit rate 0.53% among 400,000; Q9UBT6; Potency, µM (top dose mostly 107 µM), for the others: at the top dose activity, negative = inhibition, actives largely listed as inhibitors; AID 588579; note: potency is the fitted concentration of half-maximal effect; % is set by controls: 0 for no effect and ±100 for the full control effect
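Enzyme at 10 nM met test compounds for 15 min at room temperature. Substrate addition (50 nM final) began the reaction, which was monitored by fluorescence at 0 and 10 min.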
POLH inh: blocks human DNA polymerase eta activity; AID 588591; Potency, µM (doses to about 114 µM), inactives show at the top dose activity change, negative = inhibition, actives largely listed as inhibitors; hit rate 1.2% among 390,000; Q9Y253; recombinant Pol eta, fluorescent DNA replication assay; note: potency is the fitted concentration of half-maximal effect; % is set by controls: 0 for no effect and ±100 for the full control effect
Target sequence (Q9Y253 whole entry, looked up): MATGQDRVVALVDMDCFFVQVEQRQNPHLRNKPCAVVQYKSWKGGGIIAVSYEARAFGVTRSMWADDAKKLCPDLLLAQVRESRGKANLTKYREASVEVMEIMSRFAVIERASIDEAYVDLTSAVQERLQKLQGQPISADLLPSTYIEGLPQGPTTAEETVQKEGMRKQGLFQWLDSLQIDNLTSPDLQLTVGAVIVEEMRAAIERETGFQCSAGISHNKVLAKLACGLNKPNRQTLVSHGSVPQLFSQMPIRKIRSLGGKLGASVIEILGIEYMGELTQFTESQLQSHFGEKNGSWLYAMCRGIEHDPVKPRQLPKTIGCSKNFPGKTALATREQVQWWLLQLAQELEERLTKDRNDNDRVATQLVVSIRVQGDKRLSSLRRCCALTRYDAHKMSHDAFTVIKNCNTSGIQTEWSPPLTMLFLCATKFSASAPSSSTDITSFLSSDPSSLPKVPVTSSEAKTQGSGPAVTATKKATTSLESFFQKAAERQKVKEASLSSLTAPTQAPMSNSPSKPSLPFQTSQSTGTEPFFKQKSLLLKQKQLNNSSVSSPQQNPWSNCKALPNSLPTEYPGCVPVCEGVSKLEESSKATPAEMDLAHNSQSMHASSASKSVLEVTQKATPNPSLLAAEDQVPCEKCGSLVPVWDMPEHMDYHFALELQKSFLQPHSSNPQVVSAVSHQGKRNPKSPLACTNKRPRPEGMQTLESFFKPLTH
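Pol eta at 10 nM preincubated with compounds 15 min at room temperature; reaction started with fluorescent substrate (50 nM final) and read kinetically at 0 and 10 min.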
Pol beta inh: blocks human DNA polymerase beta activity. Potency, µM (top dose mostly 114 µM), for inactives: at the top dose activity change, negative = inhibition, usual class: inhibitors. Pol beta primer extension/strand displacement, fluorescence kinetic. P06746. hit rate 1.3% among 340,000; note: potency is the fitted concentration of half-maximal effect; % is set by controls: 0 for no effect and ±100 for the full control effect
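10 nM enzyme + cpd, 15 min RT; start with substrate 50 nM final; read 0 min and after 10 min RT. Corrected, normalized data; 4-parameter Hill curve fit.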
Pol iota inh: blocks human DNA polymerase iota activity. Pol iota fluorescent replication assay, 10 min. Potency, µM (highest dose often 115 µM), inactives show at the top dose activity, negative = inhibition, actives largely listed as inhibitors. AID 588590. Q9UNA4. hit rate 1% among 390,000; note: potency is the fitted concentration of half-maximal effect
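Fluorescent replication assay read twice, at 0 min and 10 min after adding 50 nM (final) substrate. Enzyme (10 nM) and compounds were first incubated 15 min at room temperature; enzyme-free buffer wells were negative controls.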
ALOX12 inh: blocks human arachidonate 12S-lipoxygenase; P18054; purified 12hLO, xylenol orange hydroperoxide absorbance; Potency, µM (titrated, usually from 108 µM), inactives show at the top dose activity change, negative = inhibition, hits mostly inhibitors; hit rate 1.1% among 580,000; note: potency is the fitted concentration of half-maximal effect; % is set by controls: 0 for no effect and ±100 for the full control effect
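Purified human 12hLO (150 nM final) in 25 mM Hepes, 0.01% Triton X-100, pH 7.0 was preincubated 15 min at room temperature with compound. Then 40 uM arachidonic acid was added, 30 min. Hydroperoxide was read by Fe-XO absorbance ratio 573/405 nm.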
PI5P4Ka inh: inhibitors of human PI5P4K alpha; PI5P4Kalpha enzyme, ADP-Glo luminescence, 60 min; hits give low values; hit rate 1.2% among 330,000; max response, %; active = max response of -50% or lower; inconclusive = between -30% and -50%; inactive = -30% or higher; note: value at the top dose of about 77 µM; % is set by controls: 0 for no effect and ±100 for the full control effect
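Quantitative HTS of the MLSMR library against PI5P4Kalpha with substrate. ATP added last at 5 microM final; room temperature, 60 minutes. Remaining ATP depleted, ADP converted and read as luminescence.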
* = called active by the depositor; ? = inconclusive; . = no result given; ! = not active in a repeat; [ ] = dose if it differs, or a comment. The list is not random: actives were taken first. Their share in the collection is about 2.9%. Unless noted, calls come from the whole dose curve; as a rule, active = well fitted inhibition curve with a large enough effect; inconclusive = small, poorly fitted or top-dose-only effect, or another doubt; inactive = no such curve, though single readings can be large or run the other way.

SMILES	Pol kappa inh	POLH inh	Pol beta inh	Pol iota inh	ALOX12 inh	PI5P4Ka inh
O=Cc1ccc(-c2cccs2)s1	-5%	-9%	.	2%	-18%	-3
O=C1NC(=S)N/C1=C/c1cc([N+](=O)[O-])ccc1O	-3%	-15%	1%	?	0%	-61*
Cc1ccc(-c2ccc(C=O)o2)c(Br)c1	.	.	.	.	-27%	.
CC(C)C(=O)NC(C)C(c1cccs1)N1CCN(c2ccccc2)CC1 (centres undefined)	-5%	-5%	20µM*	8%	-4%	-2
Cc1ccc2c(c1)c1c(n2CC(O)CNC(CO)(CO)CO)CCCC1 (centres undefined)	-7%	-8%	7%	14%	2%	3
O=C(CCN1C(=O)/C(=C\c2ccccc2)SC1=S)NCCCN1CCOCC1	-7%	7%	21%	5%	-4%	0
COc1ccc(NC(=O)c2cc(C)no2)cc1	0%	-20%	14%	11%	13µM*	-1
CN(C)CCCSc1nc(N2CCOCC2)c2c(c1C#N)CCCC2	.	.	.	.	0.5µM*	.
Cc1cccc(S(=O)(=O)Nc2cccc3c2C(=O)c2ccccc2-3)c1	-13%	-21%	-12%	19%	0%	.
CCOc1ccccc1OCc1nn2c(C3COc4ccccc4O3)nnc2s1 (centres undefined)	.	.	.	.	7.1µM*	.
CC(=O)Nc1ccc(CN2CCC3(CC(c4cccc(C(F)(F)F)c4)=NO3)C2)cc1 (centres undefined)	.	.	.	.	-1%[6.33 µM]	.
CC1(C)CC(N2CCCC2)=CC(=[N+]2CCCCC2)C1	0%[60.1 µM]	-12%	3%	20%	40µM*	-4
O=S(=O)(Nc1nc2ccccc2nc1NC1CCCCC1)c1ccc(F)cc1	.	.	.	.	0.63µM*	.
COc1ccc2c(c1)cc(C(=O)Nc1ccccc1C)n2C	.	.	.	.	5%	.
O=C(Cn1c(=O)oc2ccccc21)Nc1nc(-c2ccccc2)cs1	-1%[60.1 µM]	1%	?	?	-4%	.
CCN(CC)c1ccc(NC(=O)CCCOc2cccc(C)c2)cc1	-3%	-11%	2%	85%	40µM*	0
COc1ccc(CN2CCN(C(=O)c3cccc4ccccc34)CC2)cc1Br	-9%	-18%	?	8%	0.56µM*	5
CN(C)CCCNc1cc(O)c2ncccc2c1	-13%	-5%	.	6.3µM*	-23%	.
COc1cc(C(=O)Oc2ccc3c(=O)c(-c4ccccc4)coc3c2)cc(OC)c1OC	.	.	.	.	0%	.
Fc1cccc(Nc2nc(-c3ccncc3)nc3ccccc23)c1	-23%	14µM*	13µM*	?	-15%	-7
CCN1C(=O)C2(C(C#N)=C(N)Oc3cc(C)oc(=O)c32)c2ccccc21 (centres undefined)	-16%	1%	-16%	2%	0%	-16
Cc1ccc(C)c(CN2CCC(CNC(=O)c3c(C)oc4ncnc(N5CCOCC5)c34)CC2)c1	.	.	.	.	-1%	.
Cc1ccc(C)c(Nc2nc3c(S(=O)(=O)c4ccc(C(C)C)cc4)nnn3c3ccsc23)c1	-14%	-19%	1%	-24%	-19%	.
Cc1cccc(CN2CCN(S(=O)(=O)c3cnn(C)c3)CC2)c1	.	.	.	.	13%	.
CCCN1C(=O)C(NC(C)=O)c2ccccc21 (centres undefined)	-17%	-6%	-25%	14%	?	.
SMILES	Pol kappa inh	POLH inh	Pol beta inh	Pol iota inh	ALOX12 inh	PI5P4Ka inh
Cc1[nH]c2ccccc2c1N=Nc1ccccc1C(=O)O	?	35µM*	32µM*	?	?	?
CCOC(=O)NNc1ccc2nonc2c1[N+](=O)[O-]	?	10µM*	45µM*	10µM*	.	-65*
CC(C)(C)c1noc(CSc2cc(C(N)=O)c3ccccc3n2)n1	.	.	.	.	15%	.
O=C(CSc1nc2ccccc2c(=O)[nH]1)c1cccs1	-13%	-9%	-9%	-17%	6.3µM*	-6
CCCN1CCN(c2nnc(-n3cccc3CN3CCN(Cc4ccccc4)CC3)s2)CC1	.	.	.	.	42%	.
O=C(NCc1cccc(Cl)c1)c1ccc(-n2ccnc2)c2ccoc12	.	.	.	.	40µM*	-3
CCC(=O)N1CCN(c2nc(-c3ccco3)c3c(c2C#N)CC(C)(C)SC3)CC1	.	.	.	.	20µM*	.
O=C(CSc1nc2cc(Cl)ccc2o1)Nc1ccc(N2CCOCC2)cc1	-15%	-5%	-1%	0%	-18%	.
